This experiment has as its target Sialic acid-binding Ig-like lectin 9 (Homo sapiens) (UniProt Q9Y336). As to the kind of experiment: Hs-Siglec9 ALPHAscreen SOP 20170721. Set-up: scale not given: direction of the effect not stated beside the values. The settings on record: 10 µM. For orientation: Bead proximity is the source of the signal in Alpha formats.
Sequence of Sialic acid-binding Ig-like lectin 9 (Homo sapiens) (Q9Y336 whole entry): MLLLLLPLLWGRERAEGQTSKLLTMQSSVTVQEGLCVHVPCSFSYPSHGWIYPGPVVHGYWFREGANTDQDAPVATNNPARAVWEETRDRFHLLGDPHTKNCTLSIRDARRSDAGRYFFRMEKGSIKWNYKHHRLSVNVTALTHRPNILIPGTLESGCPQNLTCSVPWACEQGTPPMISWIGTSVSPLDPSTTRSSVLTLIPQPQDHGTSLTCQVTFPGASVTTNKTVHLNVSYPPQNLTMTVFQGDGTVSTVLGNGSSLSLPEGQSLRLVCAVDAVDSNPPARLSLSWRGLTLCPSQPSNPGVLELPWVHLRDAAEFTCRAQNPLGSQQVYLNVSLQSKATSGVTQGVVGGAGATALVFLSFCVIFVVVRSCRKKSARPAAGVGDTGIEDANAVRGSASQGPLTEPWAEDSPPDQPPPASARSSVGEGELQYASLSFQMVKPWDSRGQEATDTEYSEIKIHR
On to `CN(Cc1ccsc1)C(=O)c1cccc(S(=O)(=O)NC(C)(C)C)c1`, for which the Percent Effect is -1.29%. For `Clc1snnc1CN1CCCCC1Cn1cncn1` (stereo not given), the Percent Effect is -9.75%. Then `O=C(CC1CC1)N1CCC2(CC1)CN(c1ncccn1)CCO2`, with 6.83%; and `CC(C)c1noc(CCC(=O)NC(C)c2nnc3n2CCCCC3)n1` (stereo not given), with -8.65%. The value for `CC1c2ncc(COc3cccnc3)n2CCN1C(=O)Cc1ccco1` (stereo not given) was 6.28%. The value for `COc1cccc(CN(C)S(=O)(=O)N2CCOCC2)c1` was -0.478%. Take `Cc1ccc(S(=O)(=O)NC2CNC(=O)C2)cc1C` (stereo not given): the Percent Effect is -8.87%. On to `COCC(O)CN(C)C(=O)NC1CCN(Cc2ccccn2)CC1` (stereo not given), for which the Percent Effect turned out to be 1.62%. As to `O=C(NCc1ccco1)[C@H]1C[C@H]2OCC[C@H]2N(S(=O)(=O)C2CC2)C1`, the Percent Effect stood at 14.7%. Then `Cc1ncsc1CN1C[C@@H](OCC2CC2)[C@H]2OCCC[C@H]21`, with 32.2%. The value for `COc1ccc(C2Nc3ccccc3C3=NCCCN32)cc1OC` (stereo not given) was -1.83%; that for `O=C(NC[C@]12COC[C@H]1CN(Cc1nccs1)C2)N1CCCC1` was 2.77%; that for `CC(C)c1cc(NC(=O)c2ccc(NC3CC3)nc2)[nH]n1` was 10.4%. Then `O=C(c1cnc(C2CC2)s1)N1CCCC(n2cccn2)C1` (stereo not given), with -0.959%; and `O=C1N(c2ccc(Br)cc2)Cc2nc(=O)[nH]n21`, with 0.772%. Turning to `COc1ccc(C(=O)N(Cc2cnn(C)c2)C(C)C)cc1Br`, the Percent Effect is 8.74%.

Take `CCCc1cc(C(=O)N(C)Cc2cccc3ncccc23)n(C)n1`: the Percent Effect was 20.3%.

With `Cc1nc(CN2C[C@@H]3CN(C(=O)C4CC4)C[C@@H]3C2=O)cs1`, the Percent Effect was -11.9%. Then `Cc1ccc(NC(=O)NCCCc2n[nH]c(N)c2C#N)cc1`, with -1.97%; and `CS(=O)(=O)NCC(=O)NC1CCc2nccn2C1` (stereo not given), with -2.36%.

Consider `CCCN(CC(=O)NC)C(=O)c1ccc(-c2ccsc2)nc1C`, for which the Percent Effect amounted to 10.6%.

Take `Cc1ccc(C(=O)N2CCc3c(CNS(C)(=O)=O)cncc3C2)o1`: the Percent Effect stood at 1.5%. The value for `Cc1cnn(CCC(=O)N2CCOC(c3nc(C(C)(C)C)n[nH]3)C2)c1` (stereo not given) was 3.02%. The value for `COc1cc(C)nc(N2CCN(C(=O)c3ccccc3C)CC2)n1` was 17.5%. The value for `COCC1CC2(CCN(C(=O)c3cccn3C)CC2)CN1C(C)C` (stereo not given) was -2.06%; that for `Cc1cc(C(=O)N2C[C@@H]3COC[C@]3(c3nnc(C4CC4)o3)C2)on1` was -0.841%; that for `CCOc1nnc(CN2CCC(N(C)Cc3noc(C)n3)C2)s1` (stereo not given) was -14.9%. For the compound `Cc1cnc(CN(C)C2CCN(CC(=O)Nc3c(C)n[nH]c3C)C2)o1` (stereo not given), the Percent Effect is -1.23%.

Take `CNC(=O)C1CCN(C(=O)CCn2cccn2)CC1`: the Percent Effect came to 7.36%. The value for `COCCNC(=O)[C@@H]1CC[C@@H]2[C@@H](CCN2Cc2cnn(C)c2)O1` was 2.22%; that for `Cc1cc(C)n(CC2CCCN2C(=O)CCCc2ccccn2)n1` (stereo not given) was 0.753%; that for `Cc1nccc(-c2cccc(NCC(=O)N3CCNC3=O)c2)n1` was 0.813%. The value for `O=C(c1cnco1)N1CCCC(Cc2cccc3ncccc23)C1` (stereo not given) was -0.964%. The value for `O=C(NCC(=O)N1CCCCC1)c1ccc(Cl)cc1I` was 3.75%. Take `Cc1cncc(C2CCCN(C(=O)c3scnc3C)C2)n1` (stereo not given): the Percent Effect worked out at 2.37%. Then `COC1CCN(C(=O)Cc2csc(-c3ncccn3)n2)CC1`, with 6.25%; and `CC(C)Cc1noc(CN2CCOC(Cn3cncn3)C2)n1` (stereo not given), with -4.71%; and `Cc1nc(C)n(C2CCCN(C(=O)c3ccccc3C)C2)n1` (stereo not given), with -8.82%. `CCCc1ncc(C(=O)N2CCOC(c3nc(C)n[nH]3)C2)s1` (stereo not given): the Percent Effect was determined as 3.58%. The value for `Cc1ccsc1[C@@H]1CCN(C(=O)c2cc3ccccc3[nH]2)C[C@H]1O` was -5.71%.

The values are drawn from ChEMBL document CHEMBL3988442, “University of Dundee, Small-Polar-MMV Screening Library” (2021).
